Rab9 prom act: Rab9 promoter activation | Huh7 Rab9 promoter-luciferase reporter, luminescence, 24 h | Potency, µM (highest dose often 9.22 µM), usual class: activators | 2.8% of 320,000 active | AID 485297; also: nearly all actives have a fitted effect of over 60% in size
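Promoter activation is measured as luciferase luminescence in Huh7 cells stably transfected with a Rab9 promoter–luciferase construct, following 24 h compound exposure at 37 °C and 10 min reagent incubation at ambient temperature.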
SMN2 splice enh: increases expression of the SMN2 splice variant; HEK293 SMN2-luciferase splicing reporter, luminescence, 30-36 h; Potency, µM (doses to about 46.1 µM), actives largely listed as activators; 2.8% of 210,000 active; AID 1458; also: nearly all actives have a fitted effect of over 55% in size
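HEK293 cells carry an SMN2 minigene-luciferase reporter in which exon 7 inclusion puts luciferase in frame. Cells were seeded at 2000 cells/well, attached for 10-12 hours, then exposed to compounds for 30-36 hours at 37C before ONE-Glo luminescence.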
FLuc modulator: counter-screen for miR-21 project: firefly luciferase inhibitors or activators | Potency, µM (highest dose often 57.5 µM), usual class: inhibitors | AID 588342 | 6.9% of 360,000 active | P08659 | purified FLuc, Km substrates, luminescence inhibition; also: nearly all actives have a fitted effect of over 55% in size
Target sequence (P08659 whole entry, looked up): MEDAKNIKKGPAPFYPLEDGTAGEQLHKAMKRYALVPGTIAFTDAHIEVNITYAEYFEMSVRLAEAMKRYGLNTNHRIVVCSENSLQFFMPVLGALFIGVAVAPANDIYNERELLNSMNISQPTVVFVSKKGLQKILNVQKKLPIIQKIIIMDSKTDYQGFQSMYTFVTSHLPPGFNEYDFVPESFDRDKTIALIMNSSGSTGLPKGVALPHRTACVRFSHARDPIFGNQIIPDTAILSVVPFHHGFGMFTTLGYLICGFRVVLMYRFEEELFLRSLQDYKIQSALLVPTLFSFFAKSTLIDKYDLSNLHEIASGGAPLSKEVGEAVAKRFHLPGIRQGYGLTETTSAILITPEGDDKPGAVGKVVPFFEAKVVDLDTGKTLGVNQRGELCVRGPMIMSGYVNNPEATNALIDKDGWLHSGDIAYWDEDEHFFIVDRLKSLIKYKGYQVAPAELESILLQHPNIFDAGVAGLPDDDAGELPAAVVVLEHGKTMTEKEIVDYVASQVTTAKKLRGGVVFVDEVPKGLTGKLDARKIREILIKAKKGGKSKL
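Purified P. pyralis luciferase (10nM final) with 10uM D-luciferin and 10uM ATP (Km levels) in 50mM Tris acetate pH 7.5, 10mM Mg acetate, 0.01% Tween-20, 0.05% BSA; qHTS 6-point titration, ~60 µM downward; luminescence read.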
NPC1 promoter act: NPC1 promoter activation; Potency, µM (top dose mostly 9.22 µM), hits mostly activators; 2.4% of 320,000 active; Huh7 NPC1 promoter luciferase reporter, 24 h; also: nearly all actives have a fitted effect of over 60% in size
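Compounds in DMSO were transferred onto Huh7 NPC1-luciferase reporter cells pre-incubated 2 h; after 24 h at 37 °C, Amplite reagent was dispensed and luminescence recorded 10 min later.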
ELG1 genotox: genotoxicity induction in ELG1-luciferase HEK293T cells; AID 504466; 1.3% of 330,000 active; HEK293T ELG1-luciferase reporter, luminescence, 16 h; Potency, µM (titrated, usually from 46 µM), hits mostly activators; also: nearly all actives have a fitted effect of over 60% in size
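After overnight (16 hr) compound treatment at 37 °C, ELG1-luciferase HEK293T cells were lysed with ONE-Glo; luminescence quantified 30 min later at room temperature.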
Of the large screens only hits and unclear results are named; the others gave an inactive call. Rows were chosen to be rich in hits. Some 7.4% of all compounds tested hit in one or more screens of this group. Calls follow the shape of the dose curve; as a rule, active = well fitted curve in the direction sought with a large enough effect; inconclusive = small, poorly fitted or top-dose-only effect, or another doubt; inactive = no such curve, though single readings can be large; an effect the other way counts as inactive or inconclusive.

O=C(Nc1nnc(S(=O)(=O)N2CCOCC2)s1)c1ccc(F)cc1	none (no result: SMN2 splice enh)
CCOC(=O)Cn1cc(/C=N/N2C(=O)C3C4C=CC(C4)C3C2=O)c2ccccc21 (stereo not drawn)	FLuc modulator 15µM
COc1ccc(CCNC(=O)c2ccc3c(c2)nc2n3CCOC2)cc1OC	none (no result: Rab9 prom act, SMN2 splice enh, NPC1 promoter act, ELG1 genotox)
O=C(/C=C/c1ccco1)NCC(=O)N/N=C/c1ccccc1[N+](=O)[O-]	none
O=C(Nc1cccc(-c2csc(Nc3cccc(C(F)(F)F)c3)n2)c1)c1ccccc1	FLuc modulator inconclusive (no result: SMN2 splice enh)
O=[N+]([O-])c1ccc(N2CCOCC2)cc1O	none (no result: SMN2 splice enh)
COc1ccccc1NC(=S)N1CCN(c2ccccc2F)CC1	none (no result: SMN2 splice enh)
COc1cccc(NC(=O)COc2ccccc2C(N)=O)c1	Rab9 prom act 2µM, SMN2 splice enh 4µM, FLuc modulator 2.4µM, NPC1 promoter act 2.8µM, ELG1 genotox 7.9µM
O=C(Nc1ccc2nsnc2c1)NC1CCCCC1	Rab9 prom act 1.4µM, SMN2 splice enh inconclusive, FLuc modulator 6.7µM, NPC1 promoter act 2.2µM, ELG1 genotox inconclusive
CCOc1ccc(C(=O)Nc2ccc3[nH]ncc3c2)cc1	Rab9 prom act 1.4µM, FLuc modulator 1.3µM, NPC1 promoter act 1.3µM (no result: SMN2 splice enh)
CCOc1cc(/C=N/NC(=O)c2ccc(-c3csc(Nc4ccc(C)cc4)n3)cc2)ccc1OCC(=O)O	Rab9 prom act 2.8µM, SMN2 splice enh 13µM, FLuc modulator inconclusive, NPC1 promoter act 3.2µM
CC(C)(C)c1ccc(C(=O)NCCC(=O)N2CCCC2)cc1	Rab9 prom act 4µM, FLuc modulator 9.5µM, NPC1 promoter act 2.2µM, ELG1 genotox 21µM (no result: SMN2 splice enh)
Cc1ccc(-c2noc(-c3cccs3)n2)cc1	Rab9 prom act 0.79µM, SMN2 splice enh 13µM, FLuc modulator 0.6µM, NPC1 promoter act 2.8µM, ELG1 genotox 0.65µM
COc1cccc(-c2nc3c(C#N)c[nH]n3c2NC2CCCC2)c1OC	none (no result: Rab9 prom act, SMN2 splice enh, NPC1 promoter act, ELG1 genotox)
CC(C)(C)OC(=O)N/N=C/c1cccc([N+](=O)[O-])c1	Rab9 prom act 3.16µM, SMN2 splice enh 11.2µM, FLuc modulator 6.01µM, NPC1 promoter act 2.51µM, ELG1 genotox inconclusive
COc1ccccc1C(=O)Nc1ccc(C(=O)OCc2cc(=O)n3ccsc3n2)cc1	none (no result: Rab9 prom act, SMN2 splice enh, NPC1 promoter act, ELG1 genotox)
CN(/N=C/c1c[nH]c2ccccc12)c1cnn(-c2ccc(F)c(Cl)c2)c(=O)c1Cl	FLuc modulator 13µM
CCOC(=O)Cc1csc(NS(=O)(=O)c2ccc(OC)cc2)n1	none
CC(C)(C)Cc1nc(-c2ccc(Cl)cc2)no1	FLuc modulator 15µM
O=C1S/C(=C\C=C\c2ccco2)C(=O)N1c1ccc(O)cc1	Rab9 prom act inconclusive, FLuc modulator 15µM, ELG1 genotox inconclusive
COc1ccc(-c2csc(NC(=O)c3ccccc3F)n2)cc1	FLuc modulator inconclusive (no result: SMN2 splice enh)
Cc1ccc(S(=O)(=O)N2CCCCC2)cc1	none (no result: SMN2 splice enh)
CCc1nnc(NC(=O)c2ccc(Cl)nc2)s1	Rab9 prom act inconclusive, FLuc modulator 13µM, ELG1 genotox inconclusive
COc1cc(CNc2ccc(N3CCCC3)cc2)ccc1OCc1ccccc1F	SMN2 splice enh 17.8µM, FLuc modulator inconclusive
COc1ccc(/C=N/NC(=O)Cc2cccs2)cc1	Rab9 prom act inconclusive, FLuc modulator 17µM, NPC1 promoter act inconclusive, ELG1 genotox inconclusive (no result: SMN2 splice enh)
COc1cc2oc3ccccc3c(=O)c2cc1OC	FLuc modulator inconclusive, NPC1 promoter act inconclusive, ELG1 genotox inconclusive (no result: SMN2 splice enh)
O=C(CC(SCCO)c1ccc([N+](=O)[O-])cc1)c1ccco1 (stereo not drawn)	ELG1 genotox inconclusive (no result: SMN2 splice enh)
Cc1ccc(NC(=O)c2cnn(-c3ccccc3)c2C)cc1	Rab9 prom act 0.398µM, FLuc modulator 1.07µM, NPC1 promoter act 0.316µM, ELG1 genotox 1.46µM (no result: SMN2 splice enh)
O=C(COC(=O)c1ccc2ncsc2c1)Nc1cc(Cl)ccc1F	none (no result: SMN2 splice enh)
CC(=O)c1cccc(NC(=O)NC2CCCCC2)c1	FLuc modulator inconclusive
CC1=CC(=C2N=C(c3ccccc3)OC2=O)C=C(C)O1	Rab9 prom act inconclusive, FLuc modulator inconclusive, NPC1 promoter act inconclusive
CCN(CC)c1ccc(/C=N/NC(=O)Cc2cccs2)cc1	FLuc modulator 27µM
COc1ccc2nc(N/C(N)=N/S(C)(=O)=O)nc(C)c2c1	FLuc modulator 15µM, ELG1 genotox inconclusive (no result: SMN2 splice enh)
COc1ccc(NC(=O)C2=Cc3cccc(OC)c3OC2)cc1	Rab9 prom act 2.5µM, SMN2 splice enh 13µM, FLuc modulator 5.4µM, NPC1 promoter act 2.8µM, ELG1 genotox inconclusive
Cc1cc(NC(=O)CSc2cn(CCNC(=O)c3ccccc3)c3ccccc23)no1	FLuc modulator 19µM
CC(=O)Nc1cccc(N=NN2CCOCC2)c1	none (no result: SMN2 splice enh)

Bioassay records deposited in PubChem by National Center for Advancing Translational Sciences (NCATS).
